We go through 1 compound from ChEMBL document CHEMBL2218924, “A broad activity screen in support of a chemogenomic map for kinase signalling research and drug discovery” (Biochem J, 2013).

In assay [1] the target is T1, Mitogen-activated protein kinase kinase kinase 7 (Homo sapiens) (UniProt O43318).
T1 sequence (whole entry): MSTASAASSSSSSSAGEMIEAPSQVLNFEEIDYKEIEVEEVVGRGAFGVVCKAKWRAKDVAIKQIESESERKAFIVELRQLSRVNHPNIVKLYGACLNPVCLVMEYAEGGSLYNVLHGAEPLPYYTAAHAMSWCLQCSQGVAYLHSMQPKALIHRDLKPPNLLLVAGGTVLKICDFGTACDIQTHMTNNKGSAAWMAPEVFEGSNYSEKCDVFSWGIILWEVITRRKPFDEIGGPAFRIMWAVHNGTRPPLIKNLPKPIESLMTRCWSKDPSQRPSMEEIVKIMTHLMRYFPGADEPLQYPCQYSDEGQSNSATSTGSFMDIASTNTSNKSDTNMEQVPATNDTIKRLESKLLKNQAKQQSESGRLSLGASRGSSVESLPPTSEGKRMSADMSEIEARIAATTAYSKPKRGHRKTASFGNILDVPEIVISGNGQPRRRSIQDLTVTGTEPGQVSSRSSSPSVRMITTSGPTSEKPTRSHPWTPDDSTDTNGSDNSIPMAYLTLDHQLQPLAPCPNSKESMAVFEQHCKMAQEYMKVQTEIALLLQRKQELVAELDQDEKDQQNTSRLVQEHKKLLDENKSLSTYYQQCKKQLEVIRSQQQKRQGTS
As to conditions: at 1 µM.

The target in assay [2] is T1, Mitogen-activated protein kinase kinase kinase 7 (Homo sapiens). The conditions noted are these: at 10 µM.
The target of assay [3] is T2, Serine/threonine-protein kinase TAO1 (Homo sapiens) (UniProt Q7L7X3).
T2 sequence (whole entry): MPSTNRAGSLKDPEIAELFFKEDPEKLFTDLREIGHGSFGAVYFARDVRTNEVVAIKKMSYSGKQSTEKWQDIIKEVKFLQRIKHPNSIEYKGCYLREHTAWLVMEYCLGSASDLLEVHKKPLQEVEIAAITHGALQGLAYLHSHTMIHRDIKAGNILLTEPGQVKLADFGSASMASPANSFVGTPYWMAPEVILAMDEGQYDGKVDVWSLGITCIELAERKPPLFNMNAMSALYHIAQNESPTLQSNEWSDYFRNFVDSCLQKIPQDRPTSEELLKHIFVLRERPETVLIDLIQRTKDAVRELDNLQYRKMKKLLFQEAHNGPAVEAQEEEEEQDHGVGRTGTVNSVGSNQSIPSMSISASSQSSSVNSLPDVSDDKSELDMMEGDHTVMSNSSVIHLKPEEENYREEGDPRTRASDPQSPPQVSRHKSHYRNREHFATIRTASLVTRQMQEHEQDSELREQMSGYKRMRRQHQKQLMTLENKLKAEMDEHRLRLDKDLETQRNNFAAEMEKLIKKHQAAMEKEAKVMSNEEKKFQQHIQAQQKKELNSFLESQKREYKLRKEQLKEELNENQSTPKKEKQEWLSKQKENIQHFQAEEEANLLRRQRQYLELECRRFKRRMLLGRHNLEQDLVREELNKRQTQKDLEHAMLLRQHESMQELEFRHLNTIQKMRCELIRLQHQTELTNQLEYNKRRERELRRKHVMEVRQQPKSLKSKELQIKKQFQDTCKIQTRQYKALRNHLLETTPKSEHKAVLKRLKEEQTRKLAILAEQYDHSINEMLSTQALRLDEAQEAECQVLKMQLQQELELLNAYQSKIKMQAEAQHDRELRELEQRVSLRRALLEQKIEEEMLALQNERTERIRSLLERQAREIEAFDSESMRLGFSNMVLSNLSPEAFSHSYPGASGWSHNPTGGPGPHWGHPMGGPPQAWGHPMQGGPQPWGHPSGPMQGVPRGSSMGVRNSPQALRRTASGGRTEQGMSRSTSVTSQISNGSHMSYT
The conditions noted are these: at 1 µM.

Assay [4] addresses T2, Serine/threonine-protein kinase TAO1 (Homo sapiens). The conditions noted are these: at 10 µM.
The target in assay [5] is T3, Serine/threonine-protein kinase TAO2 (Homo sapiens) (UniProt Q9UL54).
T3 sequence (whole entry): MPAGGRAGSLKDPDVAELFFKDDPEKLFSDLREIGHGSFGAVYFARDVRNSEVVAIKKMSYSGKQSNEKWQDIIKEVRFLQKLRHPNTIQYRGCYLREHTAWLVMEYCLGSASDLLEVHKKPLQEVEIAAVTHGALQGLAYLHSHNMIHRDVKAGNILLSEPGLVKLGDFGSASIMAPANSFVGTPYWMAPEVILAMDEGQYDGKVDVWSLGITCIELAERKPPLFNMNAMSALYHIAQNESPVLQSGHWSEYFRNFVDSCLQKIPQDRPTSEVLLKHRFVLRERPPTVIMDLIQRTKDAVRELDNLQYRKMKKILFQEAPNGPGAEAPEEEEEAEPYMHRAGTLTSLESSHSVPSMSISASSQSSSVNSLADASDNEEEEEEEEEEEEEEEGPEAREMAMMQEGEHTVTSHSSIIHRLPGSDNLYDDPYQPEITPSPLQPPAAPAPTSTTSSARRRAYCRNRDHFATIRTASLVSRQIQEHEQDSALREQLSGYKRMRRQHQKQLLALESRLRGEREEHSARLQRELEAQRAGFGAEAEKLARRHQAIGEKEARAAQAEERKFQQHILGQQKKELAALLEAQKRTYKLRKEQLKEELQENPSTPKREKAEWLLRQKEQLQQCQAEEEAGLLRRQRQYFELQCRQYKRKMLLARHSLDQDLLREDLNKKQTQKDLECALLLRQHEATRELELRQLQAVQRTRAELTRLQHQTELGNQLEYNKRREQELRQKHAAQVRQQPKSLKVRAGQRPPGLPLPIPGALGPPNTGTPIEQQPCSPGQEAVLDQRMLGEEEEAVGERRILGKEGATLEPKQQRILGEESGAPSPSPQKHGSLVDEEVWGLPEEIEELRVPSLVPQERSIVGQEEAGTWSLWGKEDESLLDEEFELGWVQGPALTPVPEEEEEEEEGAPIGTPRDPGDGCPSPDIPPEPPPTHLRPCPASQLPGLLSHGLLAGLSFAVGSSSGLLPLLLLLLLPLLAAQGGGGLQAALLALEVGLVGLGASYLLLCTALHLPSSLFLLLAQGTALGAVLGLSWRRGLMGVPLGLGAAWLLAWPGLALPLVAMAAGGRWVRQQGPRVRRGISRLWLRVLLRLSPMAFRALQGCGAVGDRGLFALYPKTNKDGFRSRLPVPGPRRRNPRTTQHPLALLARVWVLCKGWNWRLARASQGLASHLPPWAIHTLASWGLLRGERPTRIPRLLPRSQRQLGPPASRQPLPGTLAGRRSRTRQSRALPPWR
The conditions noted are these: at 1 µM.

Assay [6] addresses T3, Serine/threonine-protein kinase TAO2 (Homo sapiens). As to conditions: at 10 µM.
The target in assay [7] is T4, Serine/threonine-protein kinase TAO3 (Homo sapiens) (UniProt Q9H2K8).
T4 sequence (whole entry): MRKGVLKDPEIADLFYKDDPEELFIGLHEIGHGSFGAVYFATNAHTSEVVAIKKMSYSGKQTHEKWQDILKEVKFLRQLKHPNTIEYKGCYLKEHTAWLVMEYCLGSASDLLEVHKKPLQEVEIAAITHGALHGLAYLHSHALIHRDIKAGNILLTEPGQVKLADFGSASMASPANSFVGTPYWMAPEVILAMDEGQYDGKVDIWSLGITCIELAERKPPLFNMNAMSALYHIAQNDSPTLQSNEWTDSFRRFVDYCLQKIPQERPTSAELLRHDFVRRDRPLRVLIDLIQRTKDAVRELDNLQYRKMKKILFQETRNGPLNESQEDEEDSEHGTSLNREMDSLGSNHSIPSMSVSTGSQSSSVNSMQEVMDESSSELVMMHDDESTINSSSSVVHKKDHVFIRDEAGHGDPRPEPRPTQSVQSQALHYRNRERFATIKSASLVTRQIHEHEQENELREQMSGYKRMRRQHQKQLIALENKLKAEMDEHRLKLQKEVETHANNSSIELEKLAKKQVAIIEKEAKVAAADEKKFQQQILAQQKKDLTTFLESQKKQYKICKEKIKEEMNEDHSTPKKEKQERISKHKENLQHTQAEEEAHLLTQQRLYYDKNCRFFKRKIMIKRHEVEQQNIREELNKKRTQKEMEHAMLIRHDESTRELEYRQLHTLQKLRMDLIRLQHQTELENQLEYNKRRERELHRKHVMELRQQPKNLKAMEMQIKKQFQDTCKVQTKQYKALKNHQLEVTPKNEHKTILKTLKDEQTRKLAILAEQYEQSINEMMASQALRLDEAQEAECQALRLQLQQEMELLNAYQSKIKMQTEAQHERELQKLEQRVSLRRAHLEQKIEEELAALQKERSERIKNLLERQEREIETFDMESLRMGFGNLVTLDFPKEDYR
The conditions noted are these: at 1 µM.

Assay [8] has as its target T4, Serine/threonine-protein kinase TAO3 (Homo sapiens). As to conditions: at 10 µM.
Assay [9] addresses T5, Serine/threonine-protein kinase TBK1 (Homo sapiens) (UniProt Q9UHD2).
T5 sequence (whole entry): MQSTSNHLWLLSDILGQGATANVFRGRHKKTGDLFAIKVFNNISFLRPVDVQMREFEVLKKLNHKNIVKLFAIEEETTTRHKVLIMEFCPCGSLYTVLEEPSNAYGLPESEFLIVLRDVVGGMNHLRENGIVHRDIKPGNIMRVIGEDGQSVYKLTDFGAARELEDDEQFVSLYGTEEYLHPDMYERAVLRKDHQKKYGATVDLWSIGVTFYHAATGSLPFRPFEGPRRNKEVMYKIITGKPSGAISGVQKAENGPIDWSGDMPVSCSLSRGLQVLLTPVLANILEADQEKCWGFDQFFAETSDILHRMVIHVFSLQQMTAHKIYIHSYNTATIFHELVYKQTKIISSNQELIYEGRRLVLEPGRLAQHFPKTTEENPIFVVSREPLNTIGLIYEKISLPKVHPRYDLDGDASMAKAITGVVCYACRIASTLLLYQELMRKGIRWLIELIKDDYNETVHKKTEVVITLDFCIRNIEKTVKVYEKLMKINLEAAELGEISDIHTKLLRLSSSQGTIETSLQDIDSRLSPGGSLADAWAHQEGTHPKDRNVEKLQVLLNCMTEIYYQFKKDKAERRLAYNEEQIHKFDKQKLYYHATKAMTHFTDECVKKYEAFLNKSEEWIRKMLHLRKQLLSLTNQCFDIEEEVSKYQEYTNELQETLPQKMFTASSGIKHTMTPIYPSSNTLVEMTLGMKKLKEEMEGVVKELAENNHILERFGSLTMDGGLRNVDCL
The conditions noted are these: at 1 µM.

The target in assay [10] is T5, Serine/threonine-protein kinase TBK1 (Homo sapiens). As to conditions: at 10 µM.
The target in assay [11] is T6, TGF-beta receptor type-1 (Homo sapiens) (UniProt P36897).
T6 sequence (whole entry): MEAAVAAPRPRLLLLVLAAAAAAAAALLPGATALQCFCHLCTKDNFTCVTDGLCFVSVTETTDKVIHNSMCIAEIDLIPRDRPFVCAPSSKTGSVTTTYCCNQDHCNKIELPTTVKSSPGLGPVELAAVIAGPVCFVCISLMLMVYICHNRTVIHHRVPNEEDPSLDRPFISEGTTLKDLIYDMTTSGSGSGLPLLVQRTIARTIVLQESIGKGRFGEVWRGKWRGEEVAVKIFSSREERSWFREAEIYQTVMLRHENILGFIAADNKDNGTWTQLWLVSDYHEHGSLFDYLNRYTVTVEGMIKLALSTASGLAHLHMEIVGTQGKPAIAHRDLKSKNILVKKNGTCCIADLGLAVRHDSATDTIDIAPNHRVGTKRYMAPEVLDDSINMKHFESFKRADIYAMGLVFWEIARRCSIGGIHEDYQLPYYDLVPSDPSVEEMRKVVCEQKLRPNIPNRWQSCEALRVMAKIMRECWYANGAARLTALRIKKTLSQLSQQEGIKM
As to conditions: at 1 µM.

Assay [12] addresses T6, TGF-beta receptor type-1 (Homo sapiens). As to conditions: at 10 µM.
The target of assay [13] is Insulin-like growth factor 1 receptor (Homo sapiens) (UniProt P08069). The conditions noted are these: at 1 µM.
The target is the same in assay [14]. As to conditions: at 10 µM.
Assay [15] deals with Insulin receptor (Homo sapiens) (UniProt P06213). The conditions noted are these: at 1 µM.
Insulin receptor (Homo sapiens), sequence (P06213 28-758 limits assumed): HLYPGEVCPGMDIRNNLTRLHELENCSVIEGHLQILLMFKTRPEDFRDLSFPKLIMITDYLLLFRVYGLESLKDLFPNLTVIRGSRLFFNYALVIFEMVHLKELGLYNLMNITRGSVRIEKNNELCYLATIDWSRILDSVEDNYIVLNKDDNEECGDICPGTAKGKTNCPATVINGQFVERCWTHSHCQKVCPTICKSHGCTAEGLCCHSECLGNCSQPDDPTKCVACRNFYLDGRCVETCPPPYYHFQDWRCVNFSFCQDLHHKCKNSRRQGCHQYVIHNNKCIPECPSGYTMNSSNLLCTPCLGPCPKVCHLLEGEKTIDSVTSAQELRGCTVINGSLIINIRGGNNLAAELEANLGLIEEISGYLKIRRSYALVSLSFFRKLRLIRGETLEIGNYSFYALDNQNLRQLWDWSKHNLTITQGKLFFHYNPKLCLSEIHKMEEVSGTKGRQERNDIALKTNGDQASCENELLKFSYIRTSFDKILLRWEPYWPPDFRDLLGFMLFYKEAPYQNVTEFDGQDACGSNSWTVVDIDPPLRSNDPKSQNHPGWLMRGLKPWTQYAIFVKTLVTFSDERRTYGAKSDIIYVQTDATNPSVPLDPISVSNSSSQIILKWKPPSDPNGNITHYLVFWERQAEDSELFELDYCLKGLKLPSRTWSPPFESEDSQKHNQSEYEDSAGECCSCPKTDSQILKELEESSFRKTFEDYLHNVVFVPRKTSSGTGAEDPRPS
Insulin receptor (Homo sapiens), sequence (P06213 763-1382 limits assumed): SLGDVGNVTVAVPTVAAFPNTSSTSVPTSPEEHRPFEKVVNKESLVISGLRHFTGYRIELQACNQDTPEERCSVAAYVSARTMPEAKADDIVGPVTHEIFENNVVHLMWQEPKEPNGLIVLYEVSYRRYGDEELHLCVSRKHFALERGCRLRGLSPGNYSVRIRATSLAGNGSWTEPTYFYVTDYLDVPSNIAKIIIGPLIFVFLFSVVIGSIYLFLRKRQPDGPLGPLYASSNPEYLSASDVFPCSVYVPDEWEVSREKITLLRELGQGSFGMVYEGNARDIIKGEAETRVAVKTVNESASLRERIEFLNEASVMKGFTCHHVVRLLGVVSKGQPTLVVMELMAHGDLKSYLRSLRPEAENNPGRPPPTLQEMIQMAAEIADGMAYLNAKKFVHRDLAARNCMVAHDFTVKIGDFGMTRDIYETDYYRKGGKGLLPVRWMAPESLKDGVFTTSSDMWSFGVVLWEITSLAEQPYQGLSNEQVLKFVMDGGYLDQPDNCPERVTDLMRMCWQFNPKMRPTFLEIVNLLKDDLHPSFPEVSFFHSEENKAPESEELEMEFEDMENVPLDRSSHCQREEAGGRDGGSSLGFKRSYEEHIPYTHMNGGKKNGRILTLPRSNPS

Insulin-like growth factor 1 receptor (Homo sapiens), sequence (P08069 31-736 limits assumed): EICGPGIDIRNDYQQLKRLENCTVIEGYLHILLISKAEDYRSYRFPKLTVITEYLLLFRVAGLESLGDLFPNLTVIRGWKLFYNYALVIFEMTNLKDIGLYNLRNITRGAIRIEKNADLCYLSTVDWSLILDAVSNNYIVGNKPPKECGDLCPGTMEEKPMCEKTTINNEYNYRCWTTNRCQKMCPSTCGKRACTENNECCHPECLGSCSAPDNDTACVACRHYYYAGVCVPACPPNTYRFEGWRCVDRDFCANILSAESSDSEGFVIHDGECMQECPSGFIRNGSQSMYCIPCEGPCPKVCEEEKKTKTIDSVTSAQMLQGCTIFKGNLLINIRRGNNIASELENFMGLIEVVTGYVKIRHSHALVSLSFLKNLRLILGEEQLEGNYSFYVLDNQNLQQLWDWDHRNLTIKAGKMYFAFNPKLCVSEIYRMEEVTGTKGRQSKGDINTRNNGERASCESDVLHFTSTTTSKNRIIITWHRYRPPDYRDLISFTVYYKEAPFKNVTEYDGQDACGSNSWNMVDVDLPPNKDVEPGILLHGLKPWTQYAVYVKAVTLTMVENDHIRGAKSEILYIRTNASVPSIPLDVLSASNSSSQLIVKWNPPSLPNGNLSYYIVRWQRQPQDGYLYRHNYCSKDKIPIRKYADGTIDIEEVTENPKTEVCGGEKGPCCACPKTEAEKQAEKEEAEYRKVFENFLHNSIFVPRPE
Insulin-like growth factor 1 receptor (Homo sapiens), sequence (P08069 741-1367 limits assumed): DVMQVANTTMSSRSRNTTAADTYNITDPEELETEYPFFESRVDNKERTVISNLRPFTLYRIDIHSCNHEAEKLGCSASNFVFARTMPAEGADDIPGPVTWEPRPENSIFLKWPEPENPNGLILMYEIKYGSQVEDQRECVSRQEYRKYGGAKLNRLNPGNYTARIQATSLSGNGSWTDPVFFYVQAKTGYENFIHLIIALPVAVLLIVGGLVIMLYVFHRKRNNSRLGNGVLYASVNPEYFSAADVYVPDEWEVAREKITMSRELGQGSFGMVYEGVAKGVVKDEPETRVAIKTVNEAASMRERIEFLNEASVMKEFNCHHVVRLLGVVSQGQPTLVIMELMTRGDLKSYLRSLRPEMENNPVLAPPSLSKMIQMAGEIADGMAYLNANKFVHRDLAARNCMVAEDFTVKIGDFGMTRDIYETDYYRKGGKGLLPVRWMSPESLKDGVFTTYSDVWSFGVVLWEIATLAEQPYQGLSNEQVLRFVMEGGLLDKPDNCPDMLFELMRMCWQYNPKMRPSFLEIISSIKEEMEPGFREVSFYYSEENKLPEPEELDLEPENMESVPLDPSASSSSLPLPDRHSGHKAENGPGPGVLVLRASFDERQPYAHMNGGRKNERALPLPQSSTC

`c1ccc(-c2n[nH]cc2-c2ccnc3ccccc23)nc1`: the residual activity in assay [1] was found to be 91%; in assay [2], 71%; in [3], 107%; in assay [4] it was 95%; in [5], 103%; in assay [6] it was 86%. Further, the residual activity is 91% in assay [7]; 84% in assay [8]; 71% in assay [9]; 66% in assay [10]; 6% in [11]; 0% in [12]. Also, the residual activity was 99% in assay [13], 82% in assay [14] and 108% in assay [15].
